# Screen size: about 420,000 compounds; about 64,000 (15%) were called active. Another 27% or so got no clear call; they are omitted. Not all results are given here. A number with no mark means an inactive call. Calls follow the shape of the dose curve; as a rule, active = well fitted inhibition curve with a large enough effect; inconclusive = small, poorly fitted or top-dose-only effect; inactive = flat fitted curve, though single readings scatter.
# Assay: qHTS for Inhibitors of human tyrosyl-DNA phosphodiesterase 1 (TDP1): qHTS in cells in absence of CPT; also: nearly all actives have a fitted effect of over 55% in size
# Details: DT40 Tdp1-/- hTDP1 cells, no CPT, ATP luminescence, 48 h; activity change, negative = growth inhibition: at 46.2 µM (top of the series)
# Method in brief: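 Chicken DT40 Tdp1-/- cells complemented with human TDP1, screened without camptothecin (DMSO vehicle only), 400 cells/well. Compounds pin-transferred, cells incubated at 37 °C for at least 48 hr. Growth read as ATP-dependent luminescence (CellTiter-Glo, 30 min at RT).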
# % is scaled to controls: 0 for no effect and ±100 for the full control effect; potency is read from the fitted curve at half-maximal effect.
Compound,Potency,"activity change, negative = growth inhibition [%]"
O=C(/C=C/c1ccccc1[N+](=O)[O-])NCC1CCCO1 (stereo not drawn),,6.91
CC(C)(C)C(=O)CSc1nc2ccccc2o1,,-1.1
CCC(=O)N1CCc2cc(Br)c(S(=O)(=O)NCCN3CCCCC3CC)cc21 (stereo not drawn),,6.25
O=C(Nc1ccc(S(=O)(=O)Nc2nccs2)cc1)c1cc(=O)[nH]c2ccccc12,,13.3
Cn1c(Cc2csc(N)n2)nnc1SC/C=C/c1ccccc1,,-1.41
O=C(CCCn1c(=O)[nH]c2cc(Cl)ccc2c1=O)NCCN1CCN(c2ccccc2)CC1,23.1 µM (active),
Cc1cc(C)c(S(=O)(=O)c2ccccc2)c(OC(=O)c2c(F)cccc2Cl)n1,,-16.8
COc1ccc(S(=O)(=O)N2CCN(C(C)C(=O)Nc3ccc(C(C)C)cc3)CC2)cc1 (stereo not drawn),14.6 µM (active),
COc1ccc(N(CC(=O)NCCc2ccc(Cl)cc2)S(=O)(=O)c2c(C)nn(C)c2C)cc1,20.6 µM (active),
COc1ccc(C(=O)Nc2cccc(NC(=O)c3ccc(OC)cc3OC)n2)c(OC)c1,2.59 µM (active),
COc1ccc(S(=O)(=O)Nc2c(C)n(C)n(-c3ccccc3)c2=O)cc1,,-0.229
CCSc1nc2c(c(=O)[nH]1)C(c1cccnc1)C(C(=O)OC(C)C)=C(C)N2 (stereo not drawn),,-29
Cn1ncc(Br)c1C(=O)NC1CCCC1,,-4.22
CCC(C(=O)Nc1c(C)cccc1C)n1c(-c2cc(C)cs2)nc2ccccc21 (stereo not drawn),,-14.6
O=C(N/N=C/c1ccoc1)c1ccc(Cl)cc1Cl,,13.7
CCCN(CC(=O)Nc1ccccc1C)C(=O)c1ccc(OCC(=O)N2CCOCC2)c(OCC)c1,,-3.18
O=C(CN1C(=O)COc2ccccc21)NCCN1CCc2ccccc2C1,,4.11
Cc1ccc(C)c(NC(=O)COC(=O)c2nn(C)c(=O)c3ccccc23)c1,,8.08
CNc1ccc(NC(C)=O)cc1[N+](=O)[O-],,-0.228
CCCC(=O)N1CCC1(C)C(=O)NCc1ccc(C(C)C)cc1 (stereo not drawn),,-8.04
CCOc1ccc(NC(=O)CCNC(=O)c2ccc(Br)cc2)cc1,,-6.82
CCCCC(=O)N(C)c1c(CC)nc2c(OCc3ccc(Cl)cc3Cl)cccn12,9.2 µM (active),
CC(NC(=O)c1ccccc1)C(=O)Nc1ccccc1 (stereo not drawn),,0.972
Cc1cccc(CCNC(=O)c2ccc3c(c2)nc2n3CCC(C)C2)c1 (stereo not drawn),18.4 µM (active),
O=C(CC1Oc2ccc(Cl)cc2NC1=O)NCc1ccccc1 (stereo not drawn),,-3.5
Nc1nnnn1/N=C/c1cc([N+](=O)[O-])ccc1O,,-19
O=C(COc1ccc(Cl)cc1)NC(=S)Nc1ccccc1N1CCOCC1,,-2.65

Compound,Potency,"activity change, negative = growth inhibition [%]"
Cc1sc2nc(SCCO)n(-c3ccccc3)c(=O)c2c1C,13 µM (active),
Cc1ccc(-n2c(-c3ccc(Cl)cc3)n[nH]c2=S)cc1,,-8.56
COc1ccc(N2C(=O)c3ccccc3NC2c2ccc(OC)c(CN3CCOCC3)c2)cc1 (stereo not drawn),,-19.5
Cc1csc(-c2nc3ccccc3n2C)n1,18.8 µM (active),
COc1ccccc1CCNC(=O)c1cnccn1,,-12.8
COc1ccc2sc(-c3ccc(S(C)(=O)=O)cc3)c(-c3ccc(C(N)=O)cc3)c2c1,,-1.83
O=C(CCC1CCCC1)N=C1SC2CS(=O)(=O)CC2N1Cc1ccccc1 (stereo not drawn),,1.24
C=CCN(CC=C)C(=O)CN1C(=O)c2ccccc2C1=O,,-3.75
CCC(NC(=O)C1CCCC1)c1ccc(C)cc1 (stereo not drawn),,-3.25
CCC(=O)Nc1ccc2nn(-c3ccc(F)cc3)nc2c1,,-27.6
O=C(OCC(=O)N1CCN(C(=O)c2ccco2)CC1)c1c(Cl)cccc1Cl,,-11.4
CC[C@]1(C(=O)OC)[C@H]2C(=O)N(C)C(=O)[C@H]2[C@H]2CN(C)C(=NCc3ccccc3)N21,,-2.94
CC(C)(C)NS(=O)(=O)c1ccc(NC(=O)NC2CCCCC2)cc1,,-24.7
Cc1cc(O)ccc1-c1cnc2ccccc2n1,,-24.8
CC(C)(C)n1c(=O)[nH]c2c(c1=O)CCC2,,5.73
CCc1nc(Nc2ccc3nccnc3c2)c2oc3ccccc3c2n1,2.31 µM (active),
O=C(Cn1cnc2ccccc2c1=O)NCC1COc2ccccc2O1 (stereo not drawn),,0.328
O=C(NC(=S)NC1CCS(=O)(=O)C1)c1cccc([N+](=O)[O-])c1 (stereo not drawn),,41.6
C[C@H]1CN([C@@H](C)CO)C(=O)CCCn2cc(nn2)CO[C@@H]1CN(C)S(=O)(=O)c1ccccc1C#N,,-18.8
CSc1sc(C)cc1C1C(C#N)=C(N)N(c2cccnc2)C2=C1C(=O)CCC2 (stereo not drawn),11.6 µM (active),
Cc1ccccc1OCCC(=O)OCC(=O)NCCc1ccc(S(N)(=O)=O)cc1,,10.2
C[C@H](NC(=O)c1ccccc1Cl)C(=O)OCC(=O)N1CCN(c2ccccc2)CC1,,0.465
COc1ccccc1CNc1ncnc2ccc(-c3c(C)noc3C)cc12,11.6 µM (active),
O=c1c2cc(Br)ccc2nc(-c2cccc(Cl)c2)n1O,23.1 µM (active),
O=S1(=O)C[C@@H](N2CCN(CCO)CC2)[C@H](COCc2ccccc2)N1,,20.9
O=C(NCCc1ccc(Cl)cc1)c1cccc(N2CCCC2=O)c1,,-17.4
